The list is not random: actives were taken first. Their share in the collection is about 2.2%.
HTR2A ag = activates the mouse 5-HT2A serotonin receptor | AID 624169 | 0.66% of 360,000 active | P35363 | CHO-K1 mHTR2A beta-arrestin complementation, luminescence; percent of 30 µM serotonin response | activation, % at 7.6 µM;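 active means activation above a run cutoff, the mean activation of all tested compounds plus 3 SD, cut at about 14% in these data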;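 further: 0% = plate median of compound wells and 100% = 30 µM serotonin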
VLA-4 inh = inhibition in a human VLA-4 binding assay | P13612 | VLA-4 expressing cells, ligand binding flow cytometry | inhibition, % (about 7 µM as worked out from the volumes in the protocol) | 0.2% of 330,000 active | AID 2557; in the data active means inhibition above about 50%
Target sequence (P13612 whole entry, looked up): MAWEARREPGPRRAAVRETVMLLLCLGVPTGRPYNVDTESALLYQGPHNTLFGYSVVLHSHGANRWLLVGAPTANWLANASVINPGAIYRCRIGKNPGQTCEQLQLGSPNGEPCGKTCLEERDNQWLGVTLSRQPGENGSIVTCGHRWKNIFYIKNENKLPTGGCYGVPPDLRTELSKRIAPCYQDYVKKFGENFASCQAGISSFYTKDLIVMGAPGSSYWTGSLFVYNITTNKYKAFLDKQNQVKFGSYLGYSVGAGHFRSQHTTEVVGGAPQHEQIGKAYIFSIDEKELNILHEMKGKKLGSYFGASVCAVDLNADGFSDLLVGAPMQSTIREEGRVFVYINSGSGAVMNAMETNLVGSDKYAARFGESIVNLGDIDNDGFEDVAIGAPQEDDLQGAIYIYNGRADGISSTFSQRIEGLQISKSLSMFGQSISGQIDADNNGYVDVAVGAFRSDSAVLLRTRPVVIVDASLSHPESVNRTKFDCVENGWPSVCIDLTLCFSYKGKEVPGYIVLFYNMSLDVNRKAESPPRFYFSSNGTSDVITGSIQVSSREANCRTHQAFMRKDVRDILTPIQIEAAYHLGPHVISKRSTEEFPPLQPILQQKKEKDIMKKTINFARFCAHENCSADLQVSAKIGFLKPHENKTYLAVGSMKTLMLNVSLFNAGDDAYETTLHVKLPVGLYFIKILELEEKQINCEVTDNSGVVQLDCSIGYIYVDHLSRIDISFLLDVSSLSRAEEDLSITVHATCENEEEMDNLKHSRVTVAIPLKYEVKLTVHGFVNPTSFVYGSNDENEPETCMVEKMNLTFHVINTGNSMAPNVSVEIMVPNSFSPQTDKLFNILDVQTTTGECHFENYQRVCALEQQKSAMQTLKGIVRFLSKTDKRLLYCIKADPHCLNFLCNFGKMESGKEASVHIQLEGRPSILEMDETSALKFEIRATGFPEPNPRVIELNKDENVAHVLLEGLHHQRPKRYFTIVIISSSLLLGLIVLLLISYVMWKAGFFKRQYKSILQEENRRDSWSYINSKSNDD
MEX-5 binding = C. elegans MEX-5 TCR-2 RNA binding activity. Q9XUB2. MEX-5/FITC-TCR2 RNA binding, fluorescence polarization; stronger effect = lower value. activity score (negative = inhibition of binding), % at 10 µM. 0.38% of 300,000 active. AID 1832;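 active means inhibition past about -25% in most replicates, and total fluorescence under double the plate's negative control median, limit read from the data; inconclusive means replicates evenly split on the limit, or fluorescence at least double controls; inactive means too little inhibition in most replicates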;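 further: 0% = DMSO and -100% = 5 µM competing unlabeled TCR2 RNA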
Granule exo inh = lytic granule exocytosis inhibition | inhibition, % at 10 µM | AID 651702 | TALL-104 LAMP-1 surface exposure, flow cytometry; cells stimulated with thapsigargin and PMA | 0.66% of 360,000 active;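 active means inhibition above about 55%, limit read from the data; inconclusive means no clear call, values can overlap the other calls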
V-ATPase pH = alters yeast V-ATPase proton transport; 0.37% of 350,000 active; response, % at 10 µM; S. cerevisiae, pHLuorin cytosolic pH fluorescence; in the data active means response mostly above about 7.3%, no sharp cut-off; inactive means mostly below about 5.4%; further: actives read high
GASC-1 inh = blocks human GASC-1 demethylase activity. inhibition, % at 2.35 µM. Q9H3R0. GST-JMJD2C(1-420) H3K9me3 demethylation, DELFIA europium. 0.069% of 330,000 active;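 active means more than half of a compound's replicate wells show inhibition beyond 50%, single wells judged on their own value; inconclusive means some, but no more than half, of replicates pass 50% inhibition; inactive means no replicate passes 50% inhibition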;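 further: signal counts dimethyl H3K9 product captured on neutravidin plate; 0% = median of DMSO wells and 100% = 0.3 times that DMSO median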
Active calls of the source: *; i = inactive; ? = inconclusive; . = no result given.

SMILES | HTR2A ag | VLA-4 inh | MEX-5 binding | Granule exo inh | V-ATPase pH | GASC-1 inh
CNC(=O)C1(c2ccccc2)CCCCC1 | -0.1 | . | . | -4.0 | 3.6 | .
CCN(CC)CCn1c(SCC(=O)Nc2cccc(OC)c2)nc2c(sc3ccccc32)c1=O | -1.1 | 8.1 | -0.7 | 69.4* | -1.8 | -9.3
CC1=NN(C(N)=S)C(=O)C1N=Nc1c(Cl)cc([N+](=O)[O-])cc1Cl (centres undefined) | -1.6 | 1.4 | -31.0* | 4.0 | -4.8 | 3.4
O=C(Nc1ccccc1N1CCCCC1)c1cc(S(=O)(=O)N2CCOCC2)ccc1Cl | 0.8 | 8.0 | 4.7 | -7.2 | -2.1 | -0.1
Cc1ccc(NC(=O)CSc2nnc(-c3cnccn3)n2-c2ccccc2)cc1 | 1.5 | -2.1 | 0.8 | -1.9 | 16.2* | 7.5
CC1C/C(=N\NC(=S)NCc2ccccc2)CC(C)(C)C1 (centres undefined) | -2.0 | -5.8 | 1.4 | 2.2 | 6.1 | 3.8
Cc1ccc(C2C3CN(C(C)C)CC=C3C(C#N)=C(N)C2(C#N)C#N)cc1 (centres undefined) | -5.0 | -25.4 | -27.9* | -1.0 | -1.8 | 7.2
Cc1ccccc1-c1nc2ccccc2c(=O)n1/N=C/c1ccccc1[N+](=O)[O-] | -2.1 | -0.1 | 2.0 | 66.9* | -2.6 | -3.3
COc1cc2nc(N(CCCN(C)C)C(=O)c3ccc(S(=O)(=O)N4CCc5ccccc5C4)cc3)sc2cc1OC | -2.6 | 0.5 | -2.3 | 46.5 | 1.2 | 8.4
Cc1ccc2c(c1)C(=C(C#N)C#N)C(=O)N2CCN1CCCCC1 | -3.0 | -5.4 | . | 56.3* | -2.4 | -20.0
CCN1/C(=N\N)c2cccc3cccc1c23 | -1.6 | i | -0.9 | 95.3* | -0.3 | 26.7
COc1cc2c(cc1OC)-c1cc(OCc3ccccc3Cl)nc(=O)n1CC2 | 19.5* | 12.2 | 0.1 | -1.0 | 2.3 | -2.8
c1ccc(C2=NNC(c3ccccn3)=NN2)nc1 | 10.2 | -16.0 | -36.3* | 6.9 | -4.5 | -12.8
CC1(C)NC(=O)N(CCCCOc2cccc(C(F)(F)F)c2)C1=O | -5.4 | -3.8 | 1.0 | -0.9 | 14.7* | 6.3
O=C(c1ccco1)N1CCN(c2ccnc3cc(Cl)ccc23)CC1 | -0.3 | 11.5 | -1.3 | -2.9 | 1.3 | 4.9
CC1(C)CC(N=Cc2c(O)n(Cc3ccc4c(c3)OCO4)c(=O)c3ccccc23)CC(C)(C)N1 | -8.7 | 4.7 | 2.4 | 33.1 | -0.8 | -18.9
COc1ccc2c(c1)[nH]c1c(=O)n(CC3CCCO3)cnc12 (centres undefined) | 1.9 | -12.7 | -7.2 | -3.6 | 5.0 | -2.4
COc1ccc(/C=C(\NC(=O)c2ccc(C)cc2)C(=O)NCCCn2ccnc2)cc1 | 4.4 | 6.8 | 3.0 | -3.5 | -2.1 | -7.9
O=C1/C(=C\c2ccccc2)CN(C(=O)CCN2CCCCC2)C/C1=C/c1ccccc1 | -9.6 | . | . | 83.2* | 0.4 | .
COc1ccccc1NC(=O)C1CCN(S(=O)(=O)c2cccc3nonc23)CC1 | 3.4 | 6.7 | -0.8 | -15.0 | -0.7 | -1.6
COc1cc(/C=C2\C(=O)NN(c3ccccc3)C2=O)cc([N+](=O)[O-])c1O | 0.5 | 2.5 | -29.6* | 0.1 | -0.5 | 4.3
Cc1cc[n+]2cc(-c3cccc([N+](=O)[O-])c3)c(-c3cccc([N+](=O)[O-])c3)cc2c1 | 3.2 | -1.5 | -9.0 | -6.8 | 3.4 | 5.6
CC(Oc1ccccc1Cl)C(=O)Nc1ccc(S(=O)(=O)N2CCCC2)cc1 (centres undefined) | -1.6 | 32.4 | -1.8 | -8.3 | 1.0 | -6.9
Cc1ccc(S(=O)(=O)Nc2ccsc2C#N)cc1 | -3.4 | 2.2 | -0.8 | -0.7 | -7.3 | 0.7
Cc1ccc(Nc2ccccc2)cc1 | -2.1 | -8.5 | -0.9 | 1.3 | -1.7 | -1.8
SMILES | HTR2A ag | VLA-4 inh | MEX-5 binding | Granule exo inh | V-ATPase pH | GASC-1 inh
CCc1nc2c(OCc3ccc(F)cc3)cccn2c1N(C)C(=O)C(C)C | 3.9 | . | . | -3.2 | . | .
O=C(CCN1C(=O)/C(=C\c2cccc(Br)c2)SC1=S)NCCCN1CCOCC1 | -4.2 | -8.4 | -1.2 | 75.4* | 3.0 | -0.9
COc1cccc(-c2sc3ccc(OC)cc3c2-c2ccc(C(N)=O)cc2)c1 | -3.3 | 26.4 | . | 0.2 | -1.4 | 2.5
COC(=O)c1cc(C(=O)Nc2cc(C)ccn2)cc([N+](=O)[O-])c1 | 14.5* | 12.1 | -0.2 | -1.9 | 2.5 | -11.3
CCOC(=O)[C@@H]1[C@H]2COc3ccc(Br)cc3[C@H]2N2C(=O)N(c3ccc(F)cc3)C(=O)[C@@]12C | -1.3 | 2.7 | -1.2 | -13.0 | -1.5 | 6.0
Cc1cc(/C=C2/C(=N)N3C(c4ccccc4)=CSC3=NC2=O)c(C)n1-c1ccc(Cl)cc1 | 1.5 | . | . | 60.5* | -1.6 | .
CCCN(CCC)C(=O)CC(c1ccccc1)c1ccc(C)cc1O (centres undefined) | 0.9 | -4.0 | . | -1.3 | 4.0 | 11.6
O=C(NCC1CCCO1)c1nn2c(C(F)(F)F)cc(-c3cc(Br)cs3)nc2c1Br (centres undefined) | 0.0 | 1.5 | -52.9* | -10.6 | 2.4 | -4.3
COc1ccc(NC(=O)CSc2n[nH]c(-c3ccccn3)n2)cc1 | -5.2 | 7.3 | 2.6 | -9.5 | -6.1 | 11.4
CN[C@H]1CCc2cc(OC)c(OC)c(OC)c2-c2ccc(N(C)CC(OC)OC)c(=O)cc21 | 0.8 | -17.6 | 2.9 | -3.7 | -3.8 | 93.3
O=C(CSc1nnc(CNC(=O)c2cccs2)o1)c1ccc(Cl)cc1 | -2.2 | -1.0 | -0.4 | 0.4 | -3.6 | 5.5
COc1cc(C(=O)NCC(=O)Nc2ccc(F)c(F)c2)ccc1OCC(=O)N1CCOCC1 | 3.1 | 10.3 | -0.4 | -2.0 | 4.6 | -0.5
O=C1c2ccccc2C(=O)N1/N=C/c1ccc(O)c(O)c1O | 4.3 | . | -53.2* | -3.3 | -2.5 | 0.0
Cc1cc(NC(=O)C(C)SCC(=O)N(C)Cc2c(F)cccc2Cl)no1 (centres undefined) | 2.7 | 3.1 | . | -0.8 | 2.3 | 3.5
CCN(C(=O)CSc1nc2ccccc2o1)C1CCS(=O)(=O)C1 (centres undefined) | 2.9 | 26.8 | 1.9 | -0.7 | 6.5 | -11.4
Cc1cc(C)cc(-n2ccn(CC(=O)NCCc3ccccc3)c(=O)c2=O)c1 | 2.0 | 3.5 | -0.6 | ? | 2.6 | -5.9
COc1ccc(C(=O)NC2CC3CCCC(C2)N3Cc2ccccc2)cc1 (centres undefined) | -6.5 | -6.8 | -1.5 | 9.2 | -0.2 | 60.0*
COc1cccc(F)c1C(=O)NC(=O)Nc1ccc2nc(C)oc2c1 | -1.8 | 27.4 | -30.6* | -1.4 | 2.1 | -6.6
CC(NC(=O)C(=O)NCCN1CCN(C(=O)c2ccccc2Br)CC1)c1ccccc1 (centres undefined) | 2.9 | 9.0 | 0.3 | 12.6 | -1.5 | 2.1
O=C1CCC/C(=N/NC(=O)c2sc3ccccc3c2Cl)C1 | -7.5 | -292.4 | -27.5* | -2.8 | 2.8 | 22.8
C/C(=N/NC(=O)CNS(=O)(=O)c1ccccc1)c1ccc(Br)cc1 | 1.4 | 15.2 | -1.8 | -11.6 | -1.6 | 9.8

Screening results from PubChem BioAssay.
